For test [1], the target named is Acetylcholinesterase (Homo sapiens) (UniProt P22303). Put plainly: Acetylcholinesterase (AChE) small molecule antagonists: colormetric cell-based qHTS assay (AID 1347395). Also: nearly all actives have a fitted effect of over 30% in size. Also: potency is read from the fitted curve at half-maximal effect. The procedure, abridged: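 Colorimetric read-out: DTNB detects thiocholine released when cellular AChE in SH-SY5Y cells hydrolyses acetylthiocholine. Cells attached overnight, received compound for 30 min at 37 C, then substrate mix for 90 min at 37 C.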

For test [2] the target is unchanged. Briefly: Acetylcholinesterase (AChE) small molecule antagonists: enzyme-based qHTS assay (AID 1347397). Also: nearly all actives have a fitted effect of over 55% in size. Also: potency is read from the fitted curve at half-maximal effect. The conditions noted are these: Potency: AChE enzyme activity inhibition; outcome: AChE enzyme activity inhibition. The procedure, abridged:
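Recombinant human AChE, dispensed at 50 mU/mL, was preincubated with Tox21 10K compounds or DMSO vehicle for 30 min at room temperature. DTNB plus acetylthiocholine was then added, and thiocholine was measured colorimetrically after a further 10 min.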
On the technique in general: qHTS replaces the single test concentration by a dilution series.

The target is the same in test [3]. Put plainly: Acetylcholinesterase (AChE) small molecule antagonists: fluorescence cell-based qHTS assay (AID 1347398). Also: nearly all actives have a fitted effect of over 50% in size. Also: potency is read from the fitted curve at half-maximal effect. The settings on record: Potency: AChE activity; outcome: AChE activity. The procedure, abridged:
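Human SH-SY5Y cells were plated overnight at 37 C, exposed to compound for 30 min at 37 C, 5% CO2, then given acetylthiocholine plus Thiolite Green for 40 min at room temperature; thiocholine fluorescence (Ex/Em 490/520 nm) reports endogenous AChE activity.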

Test [4] shares this target. Briefly: Acetylcholinesterase (AChE) small molecule antagonists: enzyme-based qHTS assay with human liver microsomes (AID 1347399). Also: nearly all actives have a fitted effect of over 60% in size. The settings on record: Potency: qHTS inhibition; outcome: qHTS inhibition. Put shortly: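 Recombinant human AChE (50 mU/mL in the enzyme mix) and human liver microsomes (0.25 mg/mL final) were preincubated with compound and NADPH (0.25 mg/mL final) for 30 min at 37 C. Acetylthiocholine/DTNB was then added; thiocholine was read colorimetrically after 10 min at room temperature.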

Several values for one entry are separate records, joined by “and”; a condition that tells them apart may be missing. Equal entries are not always repeated. Records with an inconclusive call do not appear. The source holds several records for some structures; these can differ, active in one and inactive in another. Activity calls are given as the source filed them. Calls follow the shape of the full dose curve.
% is scaled to controls: 0 for no effect and ±100 for the full control effect.

Sequence of Acetylcholinesterase (Homo sapiens) (P22303 whole entry, looked up): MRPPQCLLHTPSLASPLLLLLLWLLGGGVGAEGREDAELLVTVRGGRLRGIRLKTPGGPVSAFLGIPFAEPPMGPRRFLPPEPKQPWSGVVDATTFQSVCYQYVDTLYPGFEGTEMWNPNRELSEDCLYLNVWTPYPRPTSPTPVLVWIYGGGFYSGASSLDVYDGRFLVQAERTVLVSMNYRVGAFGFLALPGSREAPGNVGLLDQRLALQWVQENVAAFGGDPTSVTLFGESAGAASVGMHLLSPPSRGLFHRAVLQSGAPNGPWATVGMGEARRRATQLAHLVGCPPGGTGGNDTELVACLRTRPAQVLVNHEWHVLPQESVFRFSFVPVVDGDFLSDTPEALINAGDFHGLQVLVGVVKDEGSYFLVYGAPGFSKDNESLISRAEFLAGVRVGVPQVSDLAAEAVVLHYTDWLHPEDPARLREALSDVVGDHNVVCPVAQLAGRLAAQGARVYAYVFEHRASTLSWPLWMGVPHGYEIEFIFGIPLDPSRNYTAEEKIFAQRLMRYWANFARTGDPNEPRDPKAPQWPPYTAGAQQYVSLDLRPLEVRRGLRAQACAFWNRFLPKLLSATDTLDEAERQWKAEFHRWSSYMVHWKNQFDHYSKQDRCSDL

Consider `Cc1ccc(O)c(C(=O)c2ccccc2)c1`, for which the Potency result in test [1], in test [2], in test [3] and in test [4] was “inactive” throughout.

As to `CCOB(OCC)OCC`, the Potency result in test [1], in test [2], in test [3] and in test [4] was “inactive” in each case.

With `CC[C@]1(O)C[C@H]2CN(CCc3c([nH]c4ccccc34)[C@@](C(=O)OC)(c3cc4c(cc3OC)N(C=O)[C@H]3[C@@](O)(C(=O)OC)[C@H](OC(C)=O)[C@]5(CC)C=CCN6CC[C@]43[C@@H]65)C2)C1`, the Potency entry in test [1], in test [2], in test [3] and in test [4] was “inactive” each time.

With `O=C1OC2(c3ccc(O)cc3Oc3cc(O)ccc32)c2ccc(N=C=S)cc21`, the Potency entry in test [1], in test [2], in test [3] and in test [4] was “inactive” each time.

As to `CCO[Si](CCCN)(OCC)OCC`, the Potency entry in test [1], in test [2], in test [3] and in test [4] was “inactive” each time.

Turning to `FB(F)F`, the Potency entry in test [1], in test [2], in test [3] and in test [4] was “inactive” throughout.

As for `C#C[C@]1(O)CC[C@H]2[C@@H]3[C@H](C)CC4=C(CCC(=O)C4)[C@H]3CC[C@@]21C`, the Potency entry in test [1], in test [2], in test [3] and in test [4] was “inactive” in each case.

For the molecule `O=C(O)CCc1nc2ccccc2[nH]1`, the Potency result in test [1], in test [2], in test [3] and in test [4] was “inactive” each time.

Turning to `CN(C)c1ccc(CCO)cc1`, the Potency entry in test [1], in test [2], in test [3] and in test [4] was “inactive” in each case.

With `CC1(O)CSC(C)(O)CS1` (stereo not given), the Potency result in test [1], in test [2], in test [3] and in test [4] was “inactive” throughout.

With `C=CC(C)CCCC(C)(C)O` (stereo not given), the Potency entry is “inactive and 28.3 µM (active)” in test [1]; “inactive and 25.2 µM (active)” in test [2]; “inactive and 22.4 µM (active)” in test [3]. For the same molecule, in test [4], the Potency result is “inactive”.

For the molecule `CC(C)N1C(=O)c2ccccc2C1=O`, the Potency entry in test [1], in test [2], in test [3] and in test [4] was “inactive” throughout.

`COC(=O)c1c(Cl)c(Cl)c(C(=O)OC)c(Cl)c1Cl`: the Potency entry in test [1], in test [2], in test [3] and in test [4] was “inactive” throughout.

In the case of `O=C1OC(=O)c2cccc3cccc1c23`, the Potency entry in test [1], in test [2], in test [3] and in test [4] was “inactive” each time.

As for `FC(F)(F)/C(=N\OCC1OCCO1)c1ccc(Cl)cc1`, the Potency entry in test [1], in test [2], in test [3] and in test [4] was “inactive” each time.

Take `CC(C)(C)OC(=O)c1cccc(N)c1`: the Potency result in test [1], in test [2], in test [3] and in test [4] was “inactive” each time.

With `COCCOCC(OC)OC`, the Potency entry in test [1], in test [2], in test [3] and in test [4] was “inactive” in each case.

`COc1cc(C(=S)N2CCOCC2)ccc1O`: the Potency result in test [1], in test [2], in test [3] and in test [4] was “inactive” throughout.

With `CCCCNc1ccccc1`, the Potency entry in test [1], in test [2], in test [3] and in test [4] was “inactive” in each case.

With `CS(C)(=O)=O`, the Potency result in test [1], in test [2], in test [3] and in test [4] was “inactive” throughout.

For the molecule `CC(=O)Oc1ccccc1C(=O)O`, the Potency entry in test [1], in test [2], in test [3] and in test [4] was “inactive” in each case.

Consider `Cc1cc(=O)oc2cc(O)ccc12`, for which the Potency result in test [1], in test [2], in test [3] and in test [4] was “inactive” each time.

For the molecule `CN[C@@H]1[C@H](O)[C@H](NC)[C@H]2O[C@@]3(O)C(=O)C[C@@H](C)O[C@H]3O[C@@H]2[C@H]1O`, the Potency entry in test [1], in test [2], in test [3] and in test [4] was “inactive” in each case.

For the molecule `O=C(Oc1ccccc1)c1ccc(O)cc1`, the Potency result in test [1], in test [2], in test [3] and in test [4] was “inactive” in each case.

With `CCn1cc(C(=O)O)c(=O)c2cc(F)c(N3CCNC(C)C3)c(F)c21` (stereo not given), the Potency entry in test [1], in test [2], in test [3] and in test [4] was “inactive” throughout.

Turning to `O=c1[nH]nc(-c2ccc([N+](=O)[O-])o2)o1`, the Potency entry in test [1], in test [2], in test [3] and in test [4] was “inactive” in each case.

As for `OC[C@@H](O)C(O)[C@@H](O)CO` (stereo not given in full), the Potency result in test [1], in test [2], in test [3] and in test [4] was “inactive” in each case.

On to `CC(CN(CCN(CC(C)OCCO)CC(C)OCCO)CC(C)OCCO)OCCO` (stereo not given), for which the Potency entry in test [1], in test [2], in test [3] and in test [4] was “inactive” in each case.

Turning to `CCCCOCCOCCOCCOCCO`, the Potency result in test [1], in test [2], in test [3] and in test [4] was “inactive” each time.

`CC(C)c1ccccc1C(C)C`: the Potency result in test [1], in test [2], in test [3] and in test [4] was “inactive” throughout.

Turning to `BrCCOc1ccccc1`, the Potency result in test [1], in test [2], in test [3] and in test [4] was “inactive” in each case.

As for `Nc1ccc2cc3ccccc3cc2c1`, the Potency entry in test [1], in test [2], in test [3] and in test [4] was “inactive” each time.

`CCC(=O)c1ccc(O)cc1`: the Potency entry in test [1], in test [2], in test [3] and in test [4] was “inactive” in each case.

For the molecule `COc1ccc(OC)c(NC(=O)CC(C)=O)c1`, the Potency result in test [1], in test [2], in test [3] and in test [4] was “inactive” each time.

For `CCCCCCCCCCCc1ccccc1`, the Potency result in test [1], in test [2], in test [3] and in test [4] was “inactive” each time.

In the case of `Cc1nc2sccn2c(=O)c1CCN1CCC(=C(c2ccc(F)cc2)c2ccc(F)cc2)CC1`, the values for the Potency in test [1], in test [2] and in test [3] were 30.9 µM (active), 38.9 µM (active) and 15.5 µM (active), respectively. For the same molecule, the Potency result in test [4] was “inactive”.

`O=C1NCCN1`: the Potency entry in test [1], in test [2], in test [3] and in test [4] was “inactive” in each case.

As for `COc1ccc(N)c([N+](=O)[O-])c1`, the Potency entry in test [1], in test [2], in test [3] and in test [4] was “inactive” throughout.

As for `Cc1ccccc1C(OCCN(C)C)c1ccccc1` (stereo not given), the Potency entry in test [1], in test [2], in test [3] and in test [4] was “inactive” in each case.

As to `CN(C)c1ccc(Cc2ccc(N(C)C)cc2)cc1`, the Potency result in test [1], in test [2], in test [3] and in test [4] was “inactive” each time.

Regarding `CC(C)Cc1ccc(CC(=O)O)cc1`, the Potency result in test [1], in test [2], in test [3] and in test [4] was “inactive” in each case.

With `Cc1ccc(S(=O)(=O)NCl)cc1`, the Potency result in test [1], in test [2], in test [3] and in test [4] was “inactive” in each case.

Take `CC(C)=CCC[C@@](C)(O)[C@H]1CC=C(C)CC1`: the Potency result in test [1], in test [2], in test [3] and in test [4] was “inactive” each time.

In the case of `CC/C=C(\C(=O)N[C@@H]1C(=O)N2C(C(=O)OCOC(=O)C(C)(C)C)=C(COC(N)=O)CS[C@H]12)c1csc(N)n1`, the Potency result in test [1], in test [2], in test [3] and in test [4] was “inactive” each time.

As to `Clc1nc2ccccc2s1`, the Potency entry in test [1], in test [2], in test [3] and in test [4] was “inactive” in each case.

As to `CCCCCCCCSCC`, the Potency entry in test [1], in test [2], in test [3] and in test [4] was “inactive” in each case.

For the molecule `CCCCC(C)C(=O)O` (stereo not given), the Potency result in test [1], in test [2], in test [3] and in test [4] was “inactive” in each case.

Turning to `CC1=CC(=O)/C(=C(/C)O)C(=O)O1`, the Potency entry in test [1], in test [2], in test [3] and in test [4] was “inactive” throughout.

For `O=C1NCN(c2ccccc2)C12CCN(CCCC(c1ccc(F)cc1)c1ccc(F)cc1)CC2`, the Potency result in test [1], in test [2], in test [3] and in test [4] was “inactive” throughout.

In the case of `O=C(O)C1CCC(C(=O)O)CC1` (stereo not given), the Potency result in test [1], in test [2], in test [3] and in test [4] was “inactive” throughout.

Consider `CN(C)c1ccncc1`, for which the Potency entry in test [1], in test [2], in test [3] and in test [4] was “inactive” each time.

As for `N#C[C@@H]1CC(F)(F)CN1C(=O)CNC1CC2CCC(C1)N2c1ncccn1` (stereo not given in full), the Potency entry in test [1], in test [2], in test [3] and in test [4] was “inactive” throughout.

Turning to `N[C@H](C(=O)O)c1ccc(O)cc1`, the activity, negative = inhibition in test [1] is 0% [at 23.6 µM] (inactive). Also, the activity change, negative = inhibition was 0.185% [at 23.6 µM] (inactive) in test [2], 10.4% [at 23.8 µM] (inactive) in test [3] and -0.0013% [at 23.6 µM] (inactive) in test [4].

As for `CCOCCOCC`, the Potency result in test [1], in test [2], in test [3] and in test [4] was “inactive” in each case.

As to `N=c1nc(N2CCCCC2)cc(N)n1O`, the Potency result in test [1], in test [2], in test [3] and in test [4] was “inactive” throughout.

`CCCCCCCCCCCCCCC`: the Potency result in test [1], in test [2], in test [3] and in test [4] was “inactive” each time.

In the case of `O=NN(CCCl)C(=O)NC1CCCCC1`, the Potency entry in test [1], in test [2], in test [3] and in test [4] was “inactive” each time.

In the case of `O=C(O)CCCc1c[nH]c2ccccc12`, the Potency entry in test [1], in test [2], in test [3] and in test [4] was “inactive” in each case.

`C/C=C\C/C=C/CCCCCCCCOC(C)=O`: the Potency result in test [1], in test [2], in test [3] and in test [4] was “inactive” each time.

Consider `CC/C=C\CC1=C(C)CCC1=O`, for which the Potency result in test [1], in test [2], in test [3] and in test [4] was “inactive” throughout.
